Measured values reported in PubChem BioAssay (EPA / NIEHS).
The source made the active and inactive calls. How the source made its calls: active means hit-call score of the fitted dose curve at least 0.9, where 1 is the maximum; inactive means score below 0.9.

Assays:
[1] = molecular target: CCAAT/enhancer-binding protein beta (Homo sapiens) (UniProt P17676); experiment: ATG_C_EBP_CIS: Attagene CIS-FACTORIAL HepG2 Assay for human CCAAT/Enhancer Binding Protein (C/EBP) beta (AID 2282927); details: HepG2 Attagene cis-factorial transcription factor reporter; actives raise or lower the signal
How it was run: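 Endogenous transcription factor activity in human liver HepG2 cells is inferred from induction of a CEBPB-linked reporter mRNA. Exposure lasts 24 h; activity is fitted in both directions relative to DMSO.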

[2] = ATG_CMV_CIS: Attagene CIS-FACTORIAL HepG2 Assay for human CMV (Internal Marker) (AID 2282928); details: HepG2 CMV promoter reporter, transcription factor profiling; actives raise or lower the signal;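 further: endpoint acts as a background internal control marker rather than a target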
How it was run: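 Endogenous transcription factor activity read in HepG2 via transfected cis-promoter reporter units. After 24 h dosing, reporter mRNA measured by RT-PCR/capillary electrophoresis; gain or loss of signal fit relative to DMSO.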

[3] = ATG_DR4_LXR_CIS: Attagene CIS-FACTORIAL HepG2 Assay for human Liver X Receptor (LXR), DR4 submotif (AID 2282929); details: HepG2 Attagene DR4 cis-reporter, mRNA transcription; actives raise or lower the signal
How it was run: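 HepG2 cells were transiently transfected with multiple cis-regulated reporter units and dosed for 24 hours. The DR4 reporter mRNA was quantified by RT-PCR, 6-FAM labelling and capillary electrophoresis. Bidirectional fits used DMSO as baseline.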

[4] = molecular target: Aryl hydrocarbon receptor (Homo sapiens) (UniProt P35869); experiment: ATG_Ahr_CIS: Attagene CIS-FACTORIAL HepG2 Assay for human Aryl Hydrocarbon Receptor (Ahr) (AID 2282930); details: HepG2 AhR cis-factorial reporter transcription; actives raise or lower the signal
How it was run: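 Transient MRTU transfection of HepG2 → 24 h compound exposure → total RNA, oligo(dT) RT → PCR, 6-FAM extension, HpaI cut → CE fluorescence. DMSO = baseline; bidirectional curve fit.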

[5] = ATG_AP_1_CIS: Attagene CIS-FACTORIAL HepG2 Assay for human Activator Protein 1 (AP-1) (AID 2282931); details: HepG2 Attagene cis-factorial AP-1 reporter mRNA; actives raise or lower the signal
How it was run: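 HepG2 cells transiently transfected with cis-element-driven reporter transcription units, dosed for 24 hours. Reporter mRNA measured by RT-PCR, 6-FAM labelling, HpaI digestion and capillary electrophoresis. Bidirectional fitting against DMSO baseline.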

[6] = ATG_AP_2_CIS: Attagene CIS-FACTORIAL HepG2 Assay for human Activator Protein 2 (AP-2) (AID 2282932); details: HepG2 AP-2 cis-reporter, Attagene transcription factor profiling; actives raise or lower the signal
How it was run: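 Step one: transient transfection of HepG2 with reporter transcription units. Step two: 24 h chemical exposure. Step three: RNA extraction, RT-PCR, labelled fragment analysis by capillary electrophoresis; DMSO serves as baseline.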

[7] = ATG_BRE_CIS: Attagene CIS-FACTORIAL HepG2 Assay for human Bone Morphogenetic Protein (BMP) Response Element (BRE) (AID 2282933); details: HepG2 BMP response element reporter, Attagene transcription factor profiling; actives raise or lower the signal
How it was run: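 Gain- or loss-of-signal was derived by bidirectional fitting against DMSO controls. The signal came from reporter mRNA, measured by RT-PCR and capillary electrophoresis, in HepG2 cells transiently carrying multiple reporter units and dosed for 24 h.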

[8] = molecular target: Transcription factor E2F1 (Homo sapiens) (UniProt Q01094); experiment: ATG_E2F_CIS: Attagene CIS-FACTORIAL HepG2 Assay for human E2F Transcription Factor 1 (AID 2282935); details: HepG2 Attagene cis-reporter, E2F reporter RNA transcripts; actives raise or lower the signal
How it was run: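 Total RNA from 24 h-treated, reporter-transfected HepG2 cells undergoes DNase I treatment, oligo(dT) reverse transcription, PCR and 6-FAM primer extension before capillary electrophoresis.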

[9] = molecular target: Retinoic acid receptor alpha (Homo sapiens) (UniProt P10276); experiment: ATG_DR5_RAR_CIS: Attagene CIS-FACTORIAL HepG2 Assay for human Retinoic Acid Receptor Alpha (RARE), DR5 submotif (AID 2282934); details: HepG2 Attagene cis-factorial RARE DR5 reporter, mRNA; actives raise or lower the signal;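 on AC50: reporter responds to endogenous RAR alpha beta and gamma in HepG2 not RARA alone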
How it was run: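 Transient MRTU transfection of HepG2; 24 h compound treatment; TriZol RNA, oligo(dT) RT, PCR, FAM labelling, capillary electrophoresis. Bidirectional fit vs DMSO. Endogenous TF activity at DR5 RARE.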

[10] = ATG_CRE_CIS: Attagene CIS-FACTORIAL HepG2 Assay for human cAMP Responsive Element (CRE) binding protein 3 (AID 2282926); details: HepG2 CRE cis-reporter, Attagene multiplexed mRNA; actives raise or lower the signal
How it was run: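 Multiplexed transcription-unit reporters transfected into HepG2; 24 h dosing; RT-PCR/capillary electrophoresis fluorescence read-out; bidirectional fit vs DMSO.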

Measured: AC50

Retinoic acid receptor alpha (Homo sapiens), sequence (P10276 whole entry, looked up): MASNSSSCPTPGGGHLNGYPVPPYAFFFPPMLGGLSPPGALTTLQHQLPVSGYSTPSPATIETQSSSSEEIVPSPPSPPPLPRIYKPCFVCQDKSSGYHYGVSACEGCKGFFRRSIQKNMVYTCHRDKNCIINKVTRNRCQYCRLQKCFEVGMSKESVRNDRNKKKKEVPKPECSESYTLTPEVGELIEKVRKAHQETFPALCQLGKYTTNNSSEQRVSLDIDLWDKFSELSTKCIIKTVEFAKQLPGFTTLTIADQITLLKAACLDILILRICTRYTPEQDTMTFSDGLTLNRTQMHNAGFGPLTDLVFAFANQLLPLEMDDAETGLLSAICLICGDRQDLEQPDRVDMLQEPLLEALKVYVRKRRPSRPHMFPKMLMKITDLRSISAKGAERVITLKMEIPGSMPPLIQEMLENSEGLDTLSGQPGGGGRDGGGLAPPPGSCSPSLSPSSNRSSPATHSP
Aryl hydrocarbon receptor (Homo sapiens), sequence (P35869 whole entry, looked up): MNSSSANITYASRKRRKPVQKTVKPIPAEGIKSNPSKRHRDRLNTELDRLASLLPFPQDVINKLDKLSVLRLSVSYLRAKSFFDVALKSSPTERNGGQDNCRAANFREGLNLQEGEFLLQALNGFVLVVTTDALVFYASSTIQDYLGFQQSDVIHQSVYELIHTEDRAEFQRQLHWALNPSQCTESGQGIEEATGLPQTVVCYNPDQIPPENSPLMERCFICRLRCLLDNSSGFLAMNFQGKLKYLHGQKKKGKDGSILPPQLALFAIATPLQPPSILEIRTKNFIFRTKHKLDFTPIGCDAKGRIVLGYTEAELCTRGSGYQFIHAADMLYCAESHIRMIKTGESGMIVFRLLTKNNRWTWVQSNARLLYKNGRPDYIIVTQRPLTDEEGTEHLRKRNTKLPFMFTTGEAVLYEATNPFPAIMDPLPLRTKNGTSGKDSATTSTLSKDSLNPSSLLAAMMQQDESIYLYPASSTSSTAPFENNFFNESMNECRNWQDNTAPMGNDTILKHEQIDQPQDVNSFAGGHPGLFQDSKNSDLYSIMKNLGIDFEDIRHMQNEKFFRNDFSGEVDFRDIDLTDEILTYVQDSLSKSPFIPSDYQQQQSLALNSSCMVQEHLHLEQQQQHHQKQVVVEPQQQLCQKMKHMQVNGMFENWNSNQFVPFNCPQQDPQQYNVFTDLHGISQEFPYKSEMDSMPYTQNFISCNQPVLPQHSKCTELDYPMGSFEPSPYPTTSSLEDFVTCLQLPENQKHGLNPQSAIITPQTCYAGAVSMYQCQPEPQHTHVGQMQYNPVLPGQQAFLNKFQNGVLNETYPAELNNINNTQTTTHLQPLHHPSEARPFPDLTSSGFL
Transcription factor E2F1 (Homo sapiens), sequence (Q01094 whole entry, looked up): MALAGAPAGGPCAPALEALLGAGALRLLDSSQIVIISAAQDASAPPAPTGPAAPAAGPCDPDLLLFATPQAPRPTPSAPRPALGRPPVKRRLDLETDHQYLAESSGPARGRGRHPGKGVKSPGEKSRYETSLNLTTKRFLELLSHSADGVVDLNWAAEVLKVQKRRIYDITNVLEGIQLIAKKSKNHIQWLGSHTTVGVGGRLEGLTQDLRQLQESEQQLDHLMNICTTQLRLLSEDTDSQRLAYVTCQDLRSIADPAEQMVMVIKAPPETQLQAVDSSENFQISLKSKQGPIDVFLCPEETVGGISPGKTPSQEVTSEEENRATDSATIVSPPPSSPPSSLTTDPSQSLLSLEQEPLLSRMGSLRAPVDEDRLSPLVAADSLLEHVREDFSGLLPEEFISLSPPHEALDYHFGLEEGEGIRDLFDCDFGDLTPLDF
CCAAT/enhancer-binding protein beta (Homo sapiens), sequence (P17676 whole entry, looked up): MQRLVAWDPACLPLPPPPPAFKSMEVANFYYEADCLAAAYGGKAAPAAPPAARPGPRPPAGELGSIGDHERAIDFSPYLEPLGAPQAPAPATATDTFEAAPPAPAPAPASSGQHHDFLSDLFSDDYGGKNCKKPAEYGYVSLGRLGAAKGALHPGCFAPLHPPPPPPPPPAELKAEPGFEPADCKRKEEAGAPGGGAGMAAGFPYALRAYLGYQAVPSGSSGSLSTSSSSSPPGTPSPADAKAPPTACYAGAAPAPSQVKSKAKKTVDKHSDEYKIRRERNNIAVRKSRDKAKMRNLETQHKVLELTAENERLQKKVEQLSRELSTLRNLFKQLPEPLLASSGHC

COC[C@H](C)N(C(=O)CCl)c1c(C)csc1C
not listed: [9] | [10]
inactive: all other assays above

CCC(C)c1cccc(C(C)CC)c1O (configuration not stated)
not listed: [6] | [10]
inactive: all other assays above

ClC1=C(Cl)[C@]2(Cl)[C@@H]3[C@@H](Cl)[C@@H](Cl)C[C@@H]3[C@@]1(Cl)C2(Cl)Cl
not listed: [4] | [6] | [7]
inactive: all other assays above

ClC1=C(Cl)[C@]2(Cl)[C@H]3[C@H]([C@H]4C=C[C@H]3C4)[C@@]1(Cl)C2(Cl)Cl
active: [3] 10.2 µM
not listed: [9] | [10]
inactive: all other assays above

CCCCCCCCCl
not listed: [10]
inactive: all other assays above

CCCCCCCCC(=O)NCc1ccc(O)c(OC)c1
active: [3] 54.5 µM | [7] 171 µM
not listed: [4]
inactive: all other assays above

CN(CCCC(=O)c1cccnc1)N=O
not listed: [7] | [9] | [10]
inactive: all other assays above

CCOP(=S)(OCC)Oc1nc(Cl)c(Cl)cc1Cl
inactive: [1]
active: [2] 26.1 µM | [3] 27.4 µM | [4] 2.35 µM | [5] 46.2 µM | [7] 65.5 µM | [8] 48.6 µM

CCOC(=O)Nc1cccc(OC(=O)Nc2ccccc2)c1
not listed: [10]
inactive: all other assays above

O=C/C=C/c1ccccc1
not listed: [10]
inactive: all other assays above

COc1ccc(C=O)cc1
not listed: [9] | [10]
inactive: all other assays above

Clc1ccc(C2(Cn3cncn3)CC(Br)CO2)c(Cl)c1 (configuration not stated)
inactive: [1] | [6] | [8]
active: [2] 99.5 µM | [3] 68.1 µM | [4] 27.6 µM | [5] 35.5 µM | [7] 99.5 µM

CC(C)c1ccc(CO)cc1
not listed: [4]
inactive: all other assays above

C[C@]12CC[C@H](O)CC1=CC[C@@H]1[C@@H]2CC[C@]2(C)C(=O)CC[C@@H]12
active: [2] 27.7 µM
not listed: [10]
inactive: all other assays above

CNC(=O)O/N=C/C(C)(C)S(C)=O (configuration not stated)
active: [3] 99.5 µM | [5] 73 µM
inactive: [1] | [2] | [7] | [9] | [8]

N#CCCO
not listed: [10]
inactive: all other assays above

CC(=O)OC(c1ccccc1)C(Cl)(Cl)Cl (configuration not stated)
not listed: [4] | [7] | [9]
inactive: all other assays above

O=C1CCCN1
not listed: [9] | [10]
inactive: all other assays above

O=Cc1cccc(Oc2ccccc2)c1
not listed: [10]
inactive: all other assays above

C[C@@H](Oc1ccc(Cl)cc1Cl)C(=O)O
not listed: [7] | [10]
inactive: all other assays above

CCCCCCCCSC(=O)Oc1cc(Cl)nnc1-c1ccccc1
active: [2] 171 µM | [3] 159 µM | [5] 122 µM | [9] 100 µM
not listed: [10]
inactive: all other assays above

Nc1ccc(Cl)cc1C(=O)c1ccccc1
active: [3] 49.5 µM
not listed: [9] | [10]
inactive: all other assays above

Oc1ccc(-c2ccccc2)cc1
active: [2] 44.9 µM | [6] 26.8 µM | [9] 154 µM
not listed: [7] | [10]
inactive: all other assays above

BrCCBr
not listed: [10]
inactive: all other assays above

COP(=O)(OC)OC
not listed: [9] | [10]
inactive: all other assays above

CC1(C)CCC(Cc2ccc(Cl)cc2)C1(O)Cn1cncn1 (configuration not stated)
active: [3] 56.7 µM | [4] 4.7 µM | [5] 33.4 µM | [7] 52.3 µM
inactive: [1] | [2] | [8]

O=[N+]([O-])c1ccc2c3c(cccc13)CC2
not listed: [4] | [6] | [10]
inactive: all other assays above

C[C@H]1O[C@@H](O[C@H]2[C@@H](O)C[C@H](O[C@H]3[C@@H](O)C[C@H](O[C@H]4CC[C@@]5(C)[C@H](CC[C@@H]6[C@@H]5CC[C@]5(C)[C@@H](C7=CC(=O)OC7)CC[C@]65O)C4)O[C@@H]3C)O[C@@H]2C)C[C@H](O)[C@@H]1O
inactive: [10] | [2] | [8]
active: [1] 2.99 µM | [3] 0.0564 µM | [5] 13.6 µM | [6] 0.141 µM

Cc1ccc2ccccc2c1C
active: [4] 6.24 µM
not listed: [5] | [10]
inactive: all other assays above

Clc1ccc(COC(Cn2ccnc2)c2ccc(Cl)cc2Cl)cc1 (configuration not stated)
active: [3] 4.8 µM
not listed: [7] | [10]
inactive: all other assays above

Nc1ccc(N=Nc2ccc(-c3ccc(N=Nc4c(S(=O)(=O)O)cc5cc(S(=O)(=O)O)c(N=Nc6ccccc6)c(O)c5c4N)cc3)cc2)c(N)c1
active: [7] 4.8 µM
not listed: [6] | [10]
inactive: all other assays above

Clc1nc(Cl)nc(Cl)n1
active: [4] 69 µM
not listed: [9] | [10]
inactive: all other assays above

CN(C)P(=O)(N(C)C)N(C)C
not listed: [6] | [10]
inactive: all other assays above

OCC(O)CCl (configuration not stated)
not listed: [6] | [10]
inactive: all other assays above

C(=NC1CCCCC1)=NC1CCCCC1
active: [3] 33.4 µM
not listed: [7] | [10]
inactive: all other assays above
